Most compounds without a hit are left out; they make up all but 11% or so of the library.
VDR inhibitor: blocks the human vitamin D receptor; VDR-SRC2-3 peptide fluorescence polarization, 2 h; Potency, µM, most hits filed as inhibitors; 400,000 compounds, 0.93% hits
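Compounds are added to VDR with labelled SRC2-3 coactivator peptide and held 2 h at room temperature. Inhibition of the VDR–peptide interaction is then read as a change in fluorescence polarization.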
HP1b binding inh: inhibitors of HP1-beta chromodomain binding to methylated histone tails; 390,000 compounds, 0.56% hits; AID 540317; P83916; Potency, µM (highest dose often 114 µM), usual class: inhibitors; AlphaScreen HP1-beta / biotin-H3K9me3 peptide binding; also: nearly all actives have a fitted effect of over 70% in size
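Compound inhibition of the preformed complex between 50 nM HP1-beta and 50 nM biotinylated H3K9me3 peptide was read by AlphaScreen. Buffer was PBS pH 7.4 with 0.01% Tween-20. Incubations ran 30 min at room temperature, with 10 ug/mL donor/acceptor beads.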
JMJD2A Tudor: JMJD2A Tudor domain (human) inhibition. O75164. AlphaScreen JMJD2A-Tudor / H3K4me3 peptide binding. Potency, µM (top dose mostly 114 µM), usual class: inhibitors. 390,000 compounds, 4.4% hits. AID 504339; also: nearly all actives have a fitted effect of over 50% in size
BAZ2B block: inhibitors of human BAZ2B bromodomain; AlphaScreen BAZ2B-H3K14Ac peptide displacement; 360,000 compounds, 4.4% hits; Potency, µM (highest dose often 114 µM), hits mostly inhibitors; also: nearly all actives have a fitted effect of over 60% in size
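Multi-concentration screen (max 110 uM) measuring displacement of acetylated histone H3 peptide from BAZ2B by AlphaScreen, using 50 nM protein, 50 nM peptide and 10 ug/mL streptavidin donor plus Ni-chelate acceptor beads.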
PLK1 PBD block: PLK1 (human) polo-box domain binding inhibition; 360,000 compounds, 2.8% hits; Plk1 PBD binding of FITC phosphopeptide, fluorescence polarization; Potency, µM, usual class: inhibitors; AID 720504; P53350; also: series mostly up to about 57 µM; nearly all actives have a fitted effect of over 65% in size
G9a block: G9a (human) methyltransferase inhibition. Q96KQ7. Potency, µM (titrated, usually from 102 µM), hits mostly inhibitors. G9a H3K9 monomethylation, AlphaScreen, 2 h. 350,000 compounds, 8.8% hits. AID 504332; also: nearly all actives have a fitted effect of over 75% in size
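Enzyme 20 nM + cpd, 15 min RT; add b-H3K9 pep 500 nM / SAM 20 uM; 2 h RT; anti-H3K9me1 Ab 0.5 ug/mL + SA donor / anti-rabbit acceptor beads 20 ug/mL each, 10 min; AlphaScreen read.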
A number is an active result; - = inactive; ? = inconclusive; . = no result given; [ ] = dose if it differs, or a comment. Calls follow the shape of the dose curve; as a rule, active = well fitted curve in the direction sought with a large enough effect; inconclusive = small, poorly fitted or top-dose-only effect, or another doubt; inactive = no such curve, though single readings can be large; an effect the other way counts as inactive or inconclusive.

SMILES	VDR inhibitor	HP1b binding inh	JMJD2A Tudor	BAZ2B block	PLK1 PBD block	G9a block
COc1ccc(-c2nc3sc(CCNC(=O)Cc4ccccc4)c(C)n3n2)cc1	-	-	-	-	.	3.5µM
CC(=O)C(N=Nc1ccccc1)(Sc1nnc(-c2ccccc2)n1-c1ccccc1)C(C)=O	-	-	-	-	-	?
Cc1nnc(NCc2ccc(Cl)cc2)c2c1nnn2Cc1ccc(F)cc1	-	-	-	-	.	-
COc1cc(NS(=O)(=O)c2ccc(NS(=O)(=O)c3ccc(NC(C)=O)cc3)cc2)nc(OC)n1	-	-	-	-	-	-
CC(=O)N/C(=C\c1ccccc1)C(=O)OCc1ccc(F)cc1	-	-	-	-	-	-
COc1ccc(S(=O)(=O)Nc2ccc3c(c2)C(=O)N([C@H](C)CO)C[C@H](C)[C@@H](CN(C)S(=O)(=O)c2ccc(F)cc2)O3)cc1	-	-	-	.	-	.
O=C(NCCCN1CCN(c2ccc(F)cc2)CC1)c1cc2c(Cl)nc3ccccc3c2s1	-	-	-	-	.	-
O=C(CCNc1ccc(Cc2ccncc2)cc1)c1ccc([N+](=O)[O-])cc1	?	?	22µM	?	?	-
CN(C)c1cccc2c1c(NS(=O)(=O)c1cn(C)cn1)nn2C	-	-	-	-	-	8.91µM
COCCCNC(=O)c1cc2n(n1)CCCN(Cc1ccc(C)cc1)C2=O	-	-	-	-	.	-[12.7 µM]
COc1ccc(/C=C/C(=O)c2ccc(C)s2)cc1	32µM	.	.	.	.	.
Cc1ccc(CNC(=O)CCNC(=O)c2ccc([N+](=O)[O-])cc2)cc1	-	-	-	.	-	.
O=C(N=C1SCC(=O)N1c1ccccc1)c1ccco1	-	-	-	-	-	-
CCOC(=O)C1=C(CS(=O)(=O)c2ccc(Br)cc2)NC(=O)NC1c1ccccc1 (configuration not stated)	?	-	-	-	.	-
O=S1(=O)c2ccccc2N=NN1Cc1ccc(Cl)c(Cl)c1	.	.	.	79µM	.	2.8µM
Cc1ccc(N=Nc2c(C)[nH]n(-c3ccccc3)c2=O)c(C)c1	?	22µM	11µM	-	8.4µM	-
O=C(Cc1cccs1)NC1C(=O)N2C(C(=O)[O-])=C(C[n+]3ccccc3)CSC12 (configuration not stated)	25.1µM	.	.	.	.	-[2.33 µM]
COc1cccc([C@@H]2Oc3ccc(OC)cc3C[C@H]2OC(=O)NCc2ccco2)c1	-	.	.	.	.	.
CS(=O)(=O)N1CCC(C(=O)N2CCN(Cc3ccccc3)CC2)CC1	-	-	-	.	-	?
O=C(COC(=O)c1cccnc1Cl)Nc1cc(S(=O)(=O)N2CCCCCC2)ccc1Cl	-	-	-	-	-	-
N=C1C(c2nc3ccccc3s2)=C(O)CN1C1CCCCC1	-	-	-	-	-	-[12.7 µM]
CCCC(=O)OCC(=O)Nc1ccc(N=Nc2ccccc2)cc1	-	-	?	?	-	?
CCCN(CCC)c1cc(C)nc2nc(-c3ccc(C(C)(C)C)cc3)nn12	-	-	-	-	.	-
CN(CC1CCCO1)S(=O)(=O)c1ccc(C(=O)Nc2ccccc2F)cc1 (configuration not stated)	-	-	-	.	-	.
CC(=O)Nc1cccc(C(=O)/C=C/c2ccc(N(C)C)cc2)c1	-	-	-	-	-	-
SMILES	VDR inhibitor	HP1b binding inh	JMJD2A Tudor	BAZ2B block	PLK1 PBD block	G9a block
S=c1[nH]nc(-c2ccc(Br)cc2)n1Cc1ccco1	-	-	56.2µM	?	-	0.398µM
CCc1ccc(NC(=O)Cn2cc(S(=O)(=O)c3ccc(F)cc3)c(=O)c3cc(OC)ccc32)cc1	-	-	-	-	.	-
CCOC(=O)N1CCC(N2C(=O)c3ccccc3C2Nc2cc(Cl)c(OC)cc2OC)CC1 (configuration not stated)	-	-	?	44.7µM	-	44.7µM
Cc1[nH]c2ccccc2c1C(=O)C(C)OC(=O)c1ccccc1NCCO (configuration not stated)	-	-	-	-	-	45µM
O=C(NNC(=O)c1cccnc1SCc1cccc([N+](=O)[O-])c1)c1cccnc1	-	-	-	-	-	35µM
CC(=O)Nc1cccc(NC(=O)Nc2ccc(C)c(Cl)c2)c1	-	-	-	-	-	-
CCNC(=O)c1c(O)c2c([nH]c1=O)CCCC2	?	-	-[11.4 µM]	-	27µM	?
Cn1nnc2cc(C(=O)N3CCN(c4ccccn4)CC3)ccc21	-	-	-	-	-	17.8µM
COc1ccccc1C(=O)Nc1cccc(C(=O)OCc2cc(=O)n3c4c(sc3n2)CCCC4)c1	-	-	-	-	.	-
COc1ccc(N2CCN(CC(=O)Nc3c(C)cccc3C)CC2)cc1	.	.	.	.	-	.
Cc1[nH]n(-c2ccc(Cl)cc2)c(=O)c1N=Nc1cccnc1	-	-	-	-	-	-
COCCSc1nnc(NC(=O)CSCc2ccccc2)s1	-	-	-	-	-	14µM
COc1ccc2nc(N=Nc3ccc(O)c4ccccc34)sc2c1	-	?	?	2.8µM	-	3.2µM
CCN(CC)Cc1c(O)c(Cl)cc2c(C)cc(=O)oc12	-	?	-	56µM	-	?
CN(C)c1ccc(/C=c2\sc3n(c2=O)CCCN=3)cc1	-	-	-[11.4 µM]	-	-	3.16µM
Cc1ccc(-c2nn3c(C)nnc3s2)cc1NC(=O)c1ccc(Br)o1	-	-	-	-	-	?
CCN(CC)CCN(C(=O)c1ccc(N2C(=O)CCC2=O)cc1)c1nc2cc3c(cc2s1)OCCO3	-	-	-	.	-	50µM
CCN1CCN(C(=S)Nc2ccc3nc(N4CCN(CC)CC4)cc(C)c3c2)CC1	-	-	-	-	-	20µM
COc1cccc(/C=N/Nc2ccnc(=O)[nH]2)c1O	-	-	?	50µM	-	-
Oc1cc(O)c2c(c1)O[C@H](c1ccc(O)c(O)c1)[C@H](O)C2	-	-	-	?	-	10µM
Cc1cnc(C(=O)OC(C)C(=O)Nc2cccc3ccccc23)cn1 (configuration not stated)	-	-	-	-	-	?
CCOc1ccc(NC(=S)N2CCc3cc(OC)c(OC)cc3C2COc2ccc3c(C)cc(=O)oc3c2)cc1 (configuration not stated)	-	-	-	-	-	-
O=C(COC(=O)c1cncc(Br)c1)NCCC1=CCCCC1	-	-	-	-	-	50µM
Cc1ccc(NC2=C(C(=O)c3ccccc3)N(C)S(=O)(=O)c3ccccc32)cc1	-	?	?	25µM	-	-[0.501 µM]
O=C1Oc2ccccc2C(=O)C1C(CC(O)c1ccc(-c2ccc(Br)cc2)cc1)c1ccccc1 (configuration not stated)	32µM	.	.	.	.	?
C/C(=N\NC(=O)c1ccoc1C)c1ccc(Cl)s1	-	-	-	-	-	-
O=C1/C(=C/c2ccccc2)CCCc2ccccc21	-	-	100µM	-	-	-
CCNc1ncc2nc(-c3ccc(F)cc3)c(=O)n(CCC#N)c2n1	-	.	.	.	.	-[12.7 µM]
CCCn1c(=O)c(C(=O)OCC)c(O)c2cc(Br)ccc21	-	-	-	-	-	?

Bioassay records deposited in PubChem BioAssay by National Center for Advancing Translational Sciences (NCATS).
